From PubChem BioAssay
HP1b chromo inh: inhibitors of HP1-beta chromodomain binding to methylated histone tails | P83916 | AlphaScreen HP1-beta / biotin-H3K9me3 peptide binding | Potency, µM (top dose mostly 114 µM), inactives show at the highest dose activity change, negative = inhibition, actives largely listed as inhibitors | 390,000 tested, 0.56% active; note: potency is the fitted concentration of half-maximal effect; nearly all actives have a fitted effect of over 70% in size
Target sequence (P83916 whole entry, looked up): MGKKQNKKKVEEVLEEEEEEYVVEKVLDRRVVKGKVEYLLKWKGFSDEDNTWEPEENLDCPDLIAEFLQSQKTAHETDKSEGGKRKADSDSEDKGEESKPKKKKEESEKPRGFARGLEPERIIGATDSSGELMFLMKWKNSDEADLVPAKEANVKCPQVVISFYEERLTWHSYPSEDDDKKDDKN
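AlphaScreen: HP1-beta (50 nM) preformed 30 min with biotin-H3(1-18)K9me3 peptide (50 nM) in PBS pH 7.4, 0.01% Tween-20. Compound added for 30 min at RT, then streptavidin donor/nickel chelate acceptor beads (10 ug/mL) for 30 min.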
BAZ2B inh: BAZ2B (human) inhibition. Q9UIF8. AlphaScreen BAZ2B-H3K14Ac peptide displacement. Potency, µM (doses to about 114 µM), without a hit: at the highest dose activity change, negative = inhibition, actives largely listed as inhibitors. 360,000 tested, 4.4% active; note: potency is the fitted concentration of half-maximal effect; % is set by controls: 0 for no effect and ±100 for the full control effect; nearly all actives have a fitted effect of over 60% in size
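AlphaScreen luminescence quantifies BAZ2B engagement of H3K14Ac peptide; the protein and biotinylated peptide are both at 50 nM final, buffer PBS pH 7.4 with 0.01% Tween-20, all steps at room temperature.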
Six1-Eya2 inh: blocks human Six1 binding to Eya2 | Q15475+O00167 | AlphaScreen GST-Six1/His-Eya2 binding, biochemical; hits give low values | activity change, % (no concentration beside the values) | 360,000 tested, 0.56% active | AID 651725; in the data active = activity change below about -65%; inconclusive = mostly about -30% to -63%; note: % is set by controls: 0 for no effect and ±100 for the full control effect
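Compounds are tested against tagged Six1 and Eya2 proteins bridged by glutathione donor and nickel acceptor beads; after a one-hour incubation at 37 °C without light, AlphaScreen emission is recorded.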
G9a block: inhibitors of human histone lysine methyltransferase G9a; Q96KQ7; G9a H3K9 monomethylation, AlphaScreen, 2 h; Potency, µM (doses to about 102 µM), for the others: at the top dose activity, negative = inhibition, usual class: inhibitors; 350,000 tested, 8.8% active; AID 504332; note: potency is the fitted concentration of half-maximal effect; % is set by controls: 0 for no effect and ±100 for the full control effect; nearly all actives have a fitted effect of over 75% in size
Target sequence (Q96KQ7 913-1193 limits assumed): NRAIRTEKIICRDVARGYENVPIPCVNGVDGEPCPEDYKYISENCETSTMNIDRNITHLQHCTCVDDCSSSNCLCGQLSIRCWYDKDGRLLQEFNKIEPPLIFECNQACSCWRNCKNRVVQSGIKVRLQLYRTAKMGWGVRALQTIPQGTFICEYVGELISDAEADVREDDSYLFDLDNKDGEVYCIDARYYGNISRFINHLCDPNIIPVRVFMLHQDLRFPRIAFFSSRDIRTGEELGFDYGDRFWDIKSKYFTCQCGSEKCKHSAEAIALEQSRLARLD
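G9a (20 nM) was preincubated 15 min with compound, then reacted 2 h at room temperature with 500 nM biotin-H3K9 peptide and 20 µM SAM. Monomethyl-H3K9 detected by AlphaScreen using anti-H3K9me1 antibody.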
JMJD2A Tudor: JMJD2A Tudor domain (human) inhibition. AlphaScreen JMJD2A-Tudor / H3K4me3 peptide binding. AID 504339. 390,000 tested, 4.4% active. O75164. Potency, µM (highest dose often 114 µM), for inactives: at the top dose activity change, negative = inhibition, most hits filed as inhibitors; note: potency is the fitted concentration of half-maximal effect; % is set by controls: 0 for no effect and ±100 for the full control effect; nearly all actives have a fitted effect of over 50% in size
CtBP-E1A blk: blocks the CtBP interaction with E1A. 340,000 tested, 0.49% active. AID 651724. activity change, % (no concentration beside the values). AlphaScreen GST-E1A/His-CtBP binding, 1536-well; hits give low values; in the data active = activity change below about -65%; inconclusive = mostly about -30% to -63%; note: % is set by controls: 0 for no effect and ±100 for the full control effect
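Steps: dispense buffer (Tris pH 8.0, NaCl 300 mM, TCEP 1 mM, BSA, Tween 20); add 5X protein mix (GST-E1A, His-CtBP, 125 nM each); pin 23 nL compound; 2 h at 37 °C, dark; add 5X beads (50 ug/mL); 1 h; read.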
Starred values were filed as active, the others as inactive; ? = inconclusive; . = not tested or not shown; [ ] = another dose, or the depositor's remark. Hits are enriched below; roughly 10% of the tested compounds scored in any of these assays. Unless noted, calls come from the whole dose curve; as a rule, active = well fitted inhibition curve with a large enough effect; inconclusive = small, poorly fitted or top-dose-only effect; inactive = no such curve, though single readings can be large or run the other way.

SMILES	HP1b chromo inh	BAZ2B inh	Six1-Eya2 inh	G9a block	JMJD2A Tudor	CtBP-E1A blk
C=CCCC(=O)Nc1nc(C)c(-c2csc(Nc3ccc(Cl)cc3Cl)n2)s1	?	?	-11.6	7.08µM*	?	-6.3
Cc1ccc(S(=O)(=O)N(C)c2ccc(C(=O)NCc3ccccc3F)cc2)cc1	25.3%	-1.3%	-1.1	50.1µM*	-3.7%	2.0
Cc1ccc(Cl)cc1NC(=O)[C@@H]1CCC(=O)N1C1OC(=O)c2ccccc21 (some centres undefined)	11.6%	-6.5%	0.1	.	-8.2%	9.0
O=C(Nc1ccccc1)N1CCCC2(CCN(C(=O)c3ccco3)CC2)C1	.	.	.	9.1%[12.7 µM]	.	.
Cc1ccc(Cl)cc1NS(=O)(=O)c1cc2c(cc1Cl)CCC(=O)N2	.	.	.	.	-18.4%	.
COCCCn1c(Cc2csc(Nc3ccc(F)cc3)n2)nnc1SCC(N)=O	31.4%	?	-6.8	?	?	4.3
CC(C)(C)c1ccc(C(=O)NCCCn2ccnc2)cc1	62.9%	2.5%	-0.7	.	-15.9%	4.7
Cc1cccc2sc(N(CCCN(C)C)C(=O)c3ccc4ncsc4c3)nc12	-5.3%[57 µM]	-36.8%	-10.7	31.6µM*	?	.
N#CC1=C(N)OC2=C(CC/C2=C\c2ccccc2)C1c1ccccc1 (centres undefined)	?	89.1µM*	0.4	44.7µM*	?	8.2
COc1ccc(C)cc1NC(=O)C1COc2ccccc2C1 (centres undefined)	24.8%[57 µM]	4.8%	.	-5.4%[59 µM]	8.91µM*	.
Cc1c(C(=O)C(=O)NCc2ccco2)c2ccccc2n1C	9.3%	.	5.7	-47.7%	-7.9%	2.3
CCc1cnc(Nc2nc(C(N)Cc3ccc(F)cc3)cs2)nc1 (centres undefined)	.	.	?	.	.	-71.1*
CCOc1ccc(NS(=O)(=O)c2ccc(C(=O)N(C)Cc3cccc(OC)c3OC)cc2)cc1	-5.9%	-27.0%	-9.1	18.4%	89.1µM*	0.2
O=C(c1ccc2ccccc2c1)N1CCN(c2ccc(O)cc2)CC1	?	-36.6%	-14.3	31.6µM*	?	-15.6
CCn1c(=S)sc2c(=O)n(CC(=O)Nc3cc(OC)ccc3OC)c(C)nc21	30.0%	-32.9%[57.1 µM]	-0.3	13.4%	-4.1%	4.1
COc1cc(C(=O)N/N=C(\C)c2ccccn2)cc(OC)c1OC	19.6%	-16.9%	-8.2	63.4%	-19.0%	-4.4
Cc1cc(N2C(=O)C(O)=C(C(=O)c3cc4ccccc4o3)C2c2cccs2)no1 (centres undefined)	-2.0%[57 µM]	?	-11.9	35.5µM*	?	-7.9
O=C(CSc1nccn1Cc1ccc(F)cc1)NCc1ccco1	24.3%[57 µM]	-6.1%	.	1.5%[59 µM]	-8.7%	.
Cc1ccc(CNC(=O)C(=O)NCC(c2cccs2)S(=O)(=O)c2ccccc2)cc1 (centres undefined)	68.2%	4.6%	.	-0.1%[59 µM]	-1.5%	.
O=C(O)c1ccc(N/N=C/C2=Cc3ccccc3OC2)cc1	-10.0%	-37.0%	-5.8	50.1µM*	-29.4%[11.4 µM]	-13.3
Cc1cc(C)n(-c2ccc(F)cc2CN2CCN(Cc3ccccc3)C(CCO)C2)n1 (centres undefined)	50.9%	3.6%	-1.4	.	-11.0%	8.6
CNC(=O)/C=C1\NC(C)(C)Cc2c1ccc1ccccc21	26.7%	-7.0%	3.6	17.7%[12.7 µM]	-31.1%	-0.2
CCc1ccccc1N1C(=O)N(Cc2ccc(C#N)cc2)c2ccccc2S1(=O)=O	29.9%	-9.2%	.	3.9%[59 µM]	-13.3%	.
Cc1cc(C)c2c(ccc3ccccc32)n1	36.3%	.	5.0	.	-3.5%	1.1
COc1ccc(C2OC34CCCCC3C(C#N)(C#N)C2(C#N)C(=N)O4)cc1 (centres undefined)	32.8%	-33.9%	-4.5	50.1µM*	-22.4%	-14.4
COc1cccc(-c2nn3c(-c4ccccn4)nnc3s2)c1	63.1%	58.9%	?	-14.6%	79.4µM*	?
CCOc1ccc(OCCn2c(=S)[nH]c3ccccc32)cc1	?	50.1µM*	6.9	7.08µM*	?	.
